# Bioassay records (PubChem BioAssay)
# eIF4H FP inh – human eIF4H binding inhibitors, primary screen, translation initiation inhibitor project, biochemical, uHTS, fluorescence polarization; actives 0.94% (n = 290,000); inhibition, % at 35 µM; eIF4H fluorescence polarization binding assay; Eukaryotic translation initiation factor 4H (Homo sapiens), Q15056;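 further: calls also rest on retests at 20 µM and on dose response follow-up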
# PABP FP inh – PABP poly(A) RNA binding inhibitors, primary screen, biochemical, fluorescence polarization, uHTS. AID 2014, 2009. actives 1% (n = 290,000). Polyadenylate-binding protein 1 (Homo sapiens), P11940. calls only at 35 µM;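 further: calls also rest on retests at 20 µM and on dose response follow-up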
# APOBEC3G inh – APOBEC3G DNA deaminase inhibitors, primary screen, biochemical, fluorescence, single-stranded DNA substrate, uHTS; DNA dC->dU-editing enzyme APOBEC-3G (Homo sapiens), Q9HC16; recombinant A3G, ssDNA deamination FAM/TAMRA fluorescence; inhibition, % at 20 µM; actives 0.28% (n = 330,000); AID 493012, 2011;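 active means inhibition of at least 40% at 20 µM, with no more than 30% in the related APOBEC3A deaminase screen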
# PABP1 MLLE inh – inhibitors of PABP1 MLLE–PAM2 peptide binding, primary screen, biochemical, fluorescence polarization, FITC-PAM2, GST-MLLE; inhibition, % at 20 µM; actives 0.36% (n = 360,000); AID 588489, 2011; Polyadenylate-binding protein 1 (Homo sapiens), P11940; in the data active means inhibition above about 35%, passing the limit was not always enough
# PHOSPHO1 inh – PubChem AID 1565; Phosphoethanolamine/phosphocholine phosphatase (Homo sapiens), Q8TCT1; recombinant PHOSPHO1, absorbance phosphatase assay; inhibition, % at 13.3 µM; actives 1.1% (n = 290,000); in the data active means inhibition above about 60%
# A3A deaminase – APOBEC3A ssDNA deaminase inhibitors, primary screen, selectivity assay for APOBEC3G inhibitor project, biochemical, FAM/TAMRA oligo cleavage fluorescence | DNA dC->dU-editing enzyme APOBEC-3A (Homo sapiens), P31941 | recombinant A3A, FAM/TAMRA ssDNA deamination fluorescence | inhibition, % at 20 µM | actives 0.41% (n = 330,000) | AID 493011, 2011;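 active means at least 40% inhibition at 20 µM here, with at most 30% in a related deaminase screen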
# Hits are given with their value; – = inactive; · = not tested or not shown; + = active, no number. Only some compounds are listed: those with a hit (about 2.6% of all), similar ones and a draw of the others. Unless noted, how the calls were made is not given here.
SMILES,eIF4H FP inh,PABP FP inh,APOBEC3G inh,PABP1 MLLE inh,PHOSPHO1 inh,A3A deaminase
N#C/C(=C/c1ccc(N2CCCCC2)o1)c1cccc(F)c1,87.4,+,–,–,–,–
O=C(COC(=O)Cn1cnc2ccccc21)Nc1ccc(F)c(F)c1,·,·,–,–,·,–
Cc1ccc(-c2nnc(CCC(=O)NCC3C4CC5CC(C4)CC3C5)o2)s1 (centres undefined),–,–,–,–,–,–
CC(/C=C(\NC(=O)c1ccccc1)C(=O)N=Nc1c(O)[nH]c2ccc(C)cc12)=C\c1ccccc1,–,–,–,–,91,–
O=C(NCc1ccco1)c1sc(=S)n2c1[nH]c(=O)c1ccccc12,–,–,–,45,–,–
COc1cc(NS(=O)(=O)c2ccc3c(c2)C(C)(C)C(=O)N3C)cc(OC)c1,–,–,–,–,–,–
OCCC1CN(Cc2ccc3nsnc3c2)CCN1CCc1ccccc1 (centres undefined),–,–,–,–,–,–
CCn1c(SCC(=O)Nc2ccccc2)nc2c1c(=O)n(C)c(=O)n2C,–,–,–,–,–,–
COc1ccc(-c2csc(C(O)c3ccc(F)cc3)n2)cc1OC (centres undefined),·,·,·,–,·,·
CCc1ccc(S(=O)(=O)Nc2cc(SCC(=O)O)c(O)c3ccccc23)cc1,–,–,–,–,–,–
CC(C(=O)O)N1C(=O)/C(=C/C=C/c2ccco2)SC1=S (centres undefined),89,+,–,–,–,–
O=C(NCc1n[nH]c(=S)n1-c1cccc(Cl)c1)c1ccc(S(=O)(=O)N2CCCCC2)cc1,–,–,–,–,–,–
Cc1ccc(C)c(SCC(=O)OCC(=O)N2CC(C)OC(C)C2)c1 (centres undefined),–,–,–,–,–,–
CCCCn1c(N)c(N(CC(C)C)C(=O)c2ccc([N+](=O)[O-])o2)c(=O)[nH]c1=O,·,·,–,–,·,–
O=C(O)c1cccc(Cn2c(Cl)c(/C=N/NC(=O)c3cc4ccccc4cc3O)sc2=O)c1,102.4,+,–,–,–,–
COc1ccc(C2=NNC(c3cc(Cl)cc4c3OCOC4)C2)c(O)c1 (centres undefined),52,–,–,·,–,–
COc1ccc(NC(=O)COc2ccc(Br)cc2)c(OC)c1,–,–,–,–,60.0,–
CCC(C(=O)NC1CCCCC1)n1nc(C)c2c(C)n(-c3ccccc3)nc2c1=O (centres undefined),–,–,–,–,–,–
CNC(=S)N/N=C(\C)c1cccc([N+](=O)[O-])c1,+,–,–,–,–,–
O=C(N/N=C/c1ccc(-c2ccc(Cl)c(C(=O)O)c2)o1)c1cc2c(ccc3ccccc32)o1,76.5,+,–,–,–,–
COc1ccc(CC(=O)N/N=C(\C)CC(=O)NCc2ccco2)cc1OC,–,–,–,–,–,–
CC1CCN(CCCNC(=O)c2ccc(N3CCCC3=O)cc2)CC1,–,–,–,–,63.6,–
COc1ccc(C(=O)OCCN2CCCCC2)cc1,–,–,–,–,–,–
Cc1ccc2c(c1)-c1c(ssc1=S)C(C)(C)N2C(=O)CSc1nncn1C,2.4,+,–,–,–,–
CCOC(=O)c1cc2c(=O)n3ccccc3nc2n(Cc2ccco2)c1=NC(=O)c1ccccc1OC,51.3,–,–,–,–,–
SMILES,eIF4H FP inh,PABP FP inh,APOBEC3G inh,PABP1 MLLE inh,PHOSPHO1 inh,A3A deaminase
O=C(O)c1c[nH]c(=S)n1-c1ccc(F)cc1,–,–,–,–,104,–
CC(=O)N=c1c(C#N)cc2c(=O)n3ccccc3nc2n1CCCOC(C)C,–,–,–,–,–,–
O=C(c1cccn2c(=O)c3cc4ccccc4cc3nc12)N1CCN(c2ccccc2)CC1,–,–,–,·,100.3,–
COC/C=C/C1=CC2=CC(=O)C(C)(OC(=O)C3CCCC3)C(=O)C2=CO1 (centres undefined),62,+,–,–,–,–
CC(C)CN1C=C2C(=O)C(C)(OC(=O)C3CCCC3)C(=O)C=C2C=C1c1ccsc1 (centres undefined),–,+,–,–,–,–
CCn1c(COc2ccccc2)nnc1SCC(=O)c1cccc([N+](=O)[O-])c1,–,–,–,–,–,–
